{"source": "PubChem BioAssay (NCATS)", "note": "Inconclusive results are not listed. Unmarked numbers belong to inactive results. Calls of active or inactive are those of the source. Calls come from the whole dose curve; as a rule, active = well fitted inhibition curve with a large enough effect; inconclusive = small, poorly fitted or top-dose-only effect; inactive = no such curve, though single readings can be large or run the other way. % is set by controls: 0 for no effect and ±100 for the full control effect."}
{"test_system": "Zika virus NS2B-NS3 protease (linked construct)", "test": "Primary screen NINDS Rhodamine qHTS for Zika virus inhibitors (AID 1347160); note: nearly all actives have a fitted effect of over 55% in size", "conditions": "purified NS2B-NS3 protease, Rhodamine110 substrate fluorescence; series mostly up to 57.1 µM; activity change, negative = inhibition: at the top concentration", "summary_of_the_method": "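Purified NS2B-NS3 protease with the NS2B hydrophilic domain joined by a flexible linker (25 nM) in 10 mM Tris-HCl pH 8.0, 0.01% Tween 20, preincubated 15 min at RT with compound; Rhodamine110 peptide substrate 1.5 µM; fluorescence change over 15 min; 4-parameter Hill fit.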"}
{"smiles": "NS(=O)(=O)OC[C@@H]1C[C@@H](n2ccc3c(N[C@H]4CCc5ccccc54)ncnc32)C[C@@H]1O", "Potency": "inactive"}
{"smiles": "C=C1CCC2C(C)(COC3OC(COC(=O)CC(=O)O)C(O)C(O)C3O)CCCC2(C)C1CCC1=CCOC1=O", "note": "(stereo not given)", "activity change, negative = inhibition": "-4.11% [at 33.1 µM]"}
{"smiles": "CC(=O)N1c2ccccc2C2(O)CC3C(=O)NC(CC(C)C)C(=O)N3C12", "note": "(stereo not given)", "activity change, negative = inhibition": "36.1% [at 33.1 µM]"}
{"smiles": "CCC(C)(O)C(O)C(=O)OCc1ccc(O[C@@H]2O[C@H](CO)[C@@H](O)[C@H](O)[C@H]2O)c(OC)c1", "note": "(stereo not given in full)", "activity change, negative = inhibition": "20.3% [at 33.1 µM]"}
{"smiles": "COc1c2c(c(C)c3c1C(=O)OC3)OC1(C)CC(O)C3(O)C(C)(C)OC(=O)CCC3(C)C1C2", "note": "(stereo not given)", "activity change, negative = inhibition": "22.6% [at 33.1 µM]"}
{"smiles": "CCN(c1cc(C#CCN2CCOCC2)cc(C(=O)NCc2c(C)cc(C)[nH]c2=O)c1C)C1CCC(N(C)CCOC)CC1", "note": "(stereo not given)", "activity change, negative = inhibition": "4.39% [at 33.1 µM]"}
{"smiles": "C[C@H]1CN(C[C@H](Cc2ccccc2)C(=O)NCC(=O)O)CC[C@@]1(C)c1cccc(O)c1", "outcome": "inactive"}
{"smiles": "C[C@H](NCc1ccc(OCc2ccccc2F)cc1)C(N)=O", "outcome": "inactive"}
{"smiles": "CC(C)=CCC[C@](C)(O[C@@H]1O[C@H](CO[C@@H]2OC[C@@H](O)[C@H](O)[C@H]2O)[C@@H](O)[C@H](O)[C@H]1O)[C@H]1CC[C@]2(C)[C@@H]1[C@H](O)C[C@@H]1[C@@]3(C)CC[C@H](O[C@@H]4O[C@H](CO)[C@@H](O)[C@H](O)[C@H]4O[C@@H]4O[C@H](CO)[C@@H](O)[C@H](O)[C@H]4O)C(C)(C)[C@@H]3CC[C@]12C", "activity change, negative = inhibition": "15.8% [at 33.1 µM]"}
{"smiles": "CC[C@H]1OC(=O)[C@H](C)[C@@H](OC2C[C@@](C)(OC)[C@@H](O)[C@H](C)O2)[C@H](C)[C@@H](OC2O[C@H](C)C[C@H](NC)[C@H]2O)[C@](C)(O)C[C@@H](C)CN(C)[C@H](C)[C@@H](O)[C@]1(C)O", "note": "(stereo not given in full)", "activity change, negative = inhibition": "15.3%"}
